In PubChem BioAssay (NCI) one finds growth data, which are given here for eight compounds.

About 83,000 compounds went through this panel and 20% of them were active in at least one assay; those are over-represented in the sample as a whole.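 In brief: 96-well plates, 48 h treatment, single concentration, percent growth endpoint.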 Values without a mark were called inactive. The source made the active and inactive calls. The calls were made as follows: active = growth percent below 10; inactive = the rest.

Some test systems named below: SR leukemia; RPMI-8226 leukemia; OVCAR-8 ovarian; OVCAR-5 ovarian; OVCAR-4 ovarian; SK-OV-3 ovarian; IGROV1 ovarian; OVCAR-3 ovarian; HS 578T breast; NCI/ADR-RES ovarian; T-47D breast; BT-549 breast; MDA-MB-435 melanoma; SW-620 colon; MCF7 breast; HCT-116 colon; HCC-2998 colon; KM12 colon.
What all share (assay): NCI-60 one-dose screen, 48 h (100 = growth as untreated, 0 = no growth, -100 = all killed)
Conditions in all cases: 10 µM unless noted

Take `CC1=C(C)C(=O)C(Nc2cccc(C)c2)=C(Br)C1=O`: the growth in the assay on SR leukemia is 69.3%; with RPMI-8226 leukemia, 35.8%; in the assay on OVCAR-8 ovarian, 95.7%; with OVCAR-5 ovarian, 128%; with OVCAR-4 ovarian, 69.3%; in the assay on SK-OV-3 ovarian it was 85.7%. Also, the growth is 84.5% in the assay on IGROV1 ovarian; 110% in the assay on OVCAR-3 ovarian; 96.1% with HS 578T breast; 98.1% with NCI/ADR-RES ovarian; 4.47% (active) in the assay with T-47D breast; 106% in the assay with BT-549 breast. Moreover, the growth in the assay on MDA-MB-435 melanoma was 109%; in the assay on SW-620 colon, 107%; in the assay on MCF7 breast, 75.7%; in the assay on HCT-116 colon, 76.9%; in the assay with HCC-2998 colon, 111%; in the assay with KM12 colon, 105%.

With `CC(=C(c1ccc(OCCN2CCCC2)cc1)c1ccc(OCCN2CCCC2)cc1)c1ccc(Cl)cc1`, the growth with SR leukemia was -45.8% (active); in the assay with RPMI-8226 leukemia it was -54.8% (active); with OVCAR-8 ovarian, -6.74% (active); in the assay on OVCAR-5 ovarian, -16% (active); in the assay with OVCAR-4 ovarian it was -11.2% (active); with SK-OV-3 ovarian, 85.8%. Besides, the growth in the assay with IGROV1 ovarian was -50.7% (active); in the assay with OVCAR-3 ovarian, -20.8% (active); in the assay with HS 578T breast, -31.2% (active); in the assay with NCI/ADR-RES ovarian, -12% (active); with T-47D breast it was -64.7% (active); in the assay with BT-549 breast, 55.8%. Moreover, the growth in the assay on MDA-MB-435 melanoma was -89.7% (active); with SW-620 colon, -73.3% (active); in the assay on MCF7 breast it was -75% (active); with HCT-116 colon, -93.6% (active); with HCC-2998 colon, -57.1% (active); in the assay on KM12 colon, -22.9% (active).

For the compound `COc1ccc2sc(NC(=O)CCCCCCNC(=O)C(O)(O)C(F)(F)F)nc2c1`, the growth in the assay on SR leukemia was 12.5%; in the assay on RPMI-8226 leukemia, 14.6%; with OVCAR-8 ovarian it was 2.54% (active); with OVCAR-5 ovarian it was -0.588% (active); with OVCAR-4 ovarian, 27.7%; in the assay on SK-OV-3 ovarian, -26.6% (active). Besides, the growth with IGROV1 ovarian is 0.233% (active); in the assay on OVCAR-3 ovarian, -23.9% (active); in the assay with HS 578T breast, 19.1%; in the assay on NCI/ADR-RES ovarian, 5.2% (active); in the assay on T-47D breast, 8.02% (active); with BT-549 breast it was 7.95% (active). Besides, the growth in the assay with MDA-MB-435 melanoma is 1.37% (active); with SW-620 colon, 5.18% (active); in the assay with MCF7 breast, 9.01% (active); in the assay on HCT-116 colon, 0.844% (active); in the assay on HCC-2998 colon, -45.9% (active); in the assay on KM12 colon, -15.1% (active).

For the compound `Cn1ncc2ncc(-c3ccc4ncc(C#N)c(N5CCc6cc(F)c(Cl)cc65)c4c3)cc21`, the growth in the assay on SR leukemia was 22.3%; in the assay on RPMI-8226 leukemia it was 35.8%; in the assay with OVCAR-8 ovarian, 38.8%; with OVCAR-5 ovarian it was 47%; with OVCAR-4 ovarian, 26.1%; in the assay with SK-OV-3 ovarian, 15%. The growth in the assay on IGROV1 ovarian is -9.7% (active); with OVCAR-3 ovarian, 29.8%; in the assay on HS 578T breast, -1.2% (active); in the assay on NCI/ADR-RES ovarian, 39.3%; in the assay on T-47D breast it was 5.2% (active); with BT-549 breast, 37.4%. The growth was 27.1% in the assay on MDA-MB-435 melanoma; 54.4% in the assay on SW-620 colon; 9.79% (active) in the assay with MCF7 breast; 53.1% with HCT-116 colon; 46.4% in the assay on HCC-2998 colon; 52.5% in the assay on KM12 colon.

As to `CC(C)(C)Nc1nc2c(OCCc3ccccc3)cccn2c1-c1cccc(Oc2ccccc2)c1`, the growth with SR leukemia is 3.9% (active); with RPMI-8226 leukemia, 4.94% (active); in the assay with OVCAR-8 ovarian, 10.2%; in the assay on OVCAR-5 ovarian it was 17.7%; with OVCAR-4 ovarian it was 31.2%; with SK-OV-3 ovarian it was -1.76% (active). The growth with IGROV1 ovarian is 34%; with OVCAR-3 ovarian it was 24%; in the assay with HS 578T breast, 13.9%; in the assay on NCI/ADR-RES ovarian it was 7.94% (active); in the assay with T-47D breast it was 8.72% (active); with BT-549 breast, -11% (active). Further, the growth in the assay with MDA-MB-435 melanoma is 19.9%; in the assay with SW-620 colon, 23.5%; with MCF7 breast it was 4.96% (active); with HCT-116 colon, 4.13% (active); with HCC-2998 colon, 21.3%; in the assay on KM12 colon, 14%.

Regarding `O=C(/C=C/c1cccc(F)c1)c1cccc(OCCCCOc2cccc(C(=O)/C=C/c3cccc(F)c3)c2)c1`, the growth is 84.8% with SR leukemia; 8.56% (active) with RPMI-8226 leukemia; 104% in the assay with OVCAR-8 ovarian; 99.1% with OVCAR-5 ovarian; 106% with OVCAR-4 ovarian; 109% in the assay with SK-OV-3 ovarian. Further, the growth in the assay with IGROV1 ovarian is 103%; with OVCAR-3 ovarian, 105%; in the assay with HS 578T breast it was 99.3%; in the assay with NCI/ADR-RES ovarian, 106%; in the assay with T-47D breast, 105%; with BT-549 breast it was 124%. The growth is 103% with MDA-MB-435 melanoma; 98.1% in the assay with SW-620 colon; 54.6% in the assay on MCF7 breast; 72.8% in the assay with HCT-116 colon; 114% with HCC-2998 colon; 110% with KM12 colon.

With `Cc1ccc2c(n1)C(=O)C(Cl)=C(Nc1ccccc1C(=O)OC(C)(C)C)C2=O`, the growth was -30.8% (active) with SR leukemia; -31.8% (active) with RPMI-8226 leukemia; 66.8% in the assay on OVCAR-8 ovarian; 139% in the assay on OVCAR-5 ovarian; -45.3% (active) with OVCAR-4 ovarian; 105% in the assay with SK-OV-3 ovarian. Further, the growth in the assay with IGROV1 ovarian is 59.6%; in the assay with OVCAR-3 ovarian, -63.6% (active); in the assay on HS 578T breast it was 84.1%; in the assay on NCI/ADR-RES ovarian it was 64.2%; in the assay on T-47D breast, -25.2% (active); in the assay with BT-549 breast, 38.6%. In addition, the growth with MDA-MB-435 melanoma was 84.7%; in the assay on SW-620 colon, -28.3% (active); in the assay on MCF7 breast, -60.1% (active); in the assay with HCT-116 colon, -84.6% (active); in the assay on HCC-2998 colon it was 92.3%; with KM12 colon it was 99.1%.

Regarding `CCOC(=O)c1cnc2c(-c3ccc(Cl)c(Cl)c3)cnn2c1`, the growth in the assay with SR leukemia was 23.1%; with RPMI-8226 leukemia it was 87.7%; in the assay on OVCAR-8 ovarian it was 93.6%; in the assay with OVCAR-5 ovarian it was 99.8%; in the assay on OVCAR-4 ovarian, 98.8%; in the assay on SK-OV-3 ovarian, 90.8%. For the same compound, the growth was 79.1% with IGROV1 ovarian; 70.8% with OVCAR-3 ovarian; 82.6% in the assay with HS 578T breast; 58.5% in the assay on NCI/ADR-RES ovarian; 86.2% with T-47D breast; 26.5% in the assay on BT-549 breast. For the same compound, the growth is -20.3% (active) with MDA-MB-435 melanoma; 42.3% in the assay on SW-620 colon; 82.8% in the assay on MCF7 breast; 62.7% with HCT-116 colon; 85% in the assay with HCC-2998 colon; 57.5% with KM12 colon.
